Assay outcomes from PubChem BioAssay.
KCNQ2 inh – KCNQ2 (rat) channel inhibition. CHO-K1 KCNQ2, FluxOR thallium flux, 20 min; hits give low values. O88943. actives 1.1% (n = 310,000). B-score at 10 µM;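 active = fluorescence ratio B-score at most minus 3 library SDs, with starting brightness B-score within 2 library SDs, cut at about -5.5 in these data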
KCNQ2 enhance – enhances the rat KCNQ2 potassium channel; CHO-K1 KCNQ2, FluxOR thallium flux fluorescence; hits give high values; actives 0.54% (n = 310,000); AID 2239; B-score at 10 µM;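 active = fluorescence ratio B-score at least 3 SD of library B-scores, with initial fluorescence B-score within 3 of them, cut at about 5.3 in these data; same plate scores as AID 2156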;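 also: B-score of peak minus minimum over baseline fluorescence ratio after K+ and Tl+ stimulus; positive B-score means potentiation of KCNQ2 with more thallium influx and brighter signal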
Kir21 conf inh – confirmation of mouse Kir2.1 potassium channel inhibitors; shares compounds with KCNQ2 enhance; Kir2.1-expressing cells, FluxOR thallium flux fluorescence; hits give low values; Tl flux remaining, % of negative control (hits give low values), % at 10 µM; actives 41% (n = 2,300);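 active = Primary-screen hit whose thallium flux fell at least 3 control SD below untreated wells in both duplicates, with normal baseline fluorescence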;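 also: 0% = blank wells without stimulus and 100% = stimulated no-compound controls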
HEK293 Tl flux – alters thallium flux in parental HEK293 cells, Kir2.1 counter-screen | shares compounds with KCNQ2 enhance | FluxOR thallium flux fluorescence; 0% = unstimulated blank wells | FluxOR signal as % of negative control (100 = no effect), % at 10 µM | actives 19% (n = 2,300) | AID 2105;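 active = dye signal at least 3 control SD above or below untreated wells in both duplicates, raw fluorescence within 3, either direction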;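 also: percent is based on the flux ratio of peak minus minimum fluorescence over baseline F0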
CHO-K1 Tl ctr – alters thallium flux in parental CHO-K1 cells, KCNQ2 counter-screen | actives 43% (n = 1,200) | FluxOR thallium flux fluorescence; zero = vehicle mean+3SD, 100% = vehicle-minus-blank window | activity increase over 3SD of controls, % at 10 µM | shares compounds with KCNQ2 enhance | AID 2282;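 active = signal rise of at least 3 SD above the untreated control mean, in both duplicate wells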;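 also: counter screen of KCNQ2 potentiator hits so any rise reflects channel-independent effects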
KCNQ1 sel pot – tests whether KCNQ2 potentiators also act on human KCNQ1; shares compounds with KCNQ2 enhance; CHO KCNQ1 stable, FluxOR thallium flux fluorescence; beyond 3SD, as % of vehicle-control signal; activation over 3SD threshold, % at 10 µM; actives 28% (n = 1,200);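 active = fluorescence ratio rise of at least 3 SD of vehicle wells above their mean, in both replicate wells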;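 also: 0% = vehicle mean plus 3 SD and 100% = vehicle minus unstimulated blank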
KCNQ2 pot confirm – confirmation of rat KCNQ2 potassium channel potentiators; shares compounds with KCNQ2 enhance; CHO-KCNQ2 cells, FluxOR thallium flux fluorescence; potentiation, less the hit threshold, % at 10 µM; actives 68% (n = 1,200); AID 2287;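 active = fluorescence ratio rising 3 SD or more over the vehicle control mean in both replicates, plus primary screen hit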;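 also: peak minus minimum thallium fluorescence divided by baseline after K/Tl stimulus; 0% = vehicle mean plus 3 SD and 100% = vehicle minus unstimulated blank difference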
Kir21 spec – mouse Kir2.1 off-target activity of KCNQ2 potentiators; actives 2% (n = 1,200); activity over 3SD threshold, % at 10 µM; HEK293 Kir2.1, FluxOR thallium flux fluorescence; shares compounds with KCNQ2 enhance; AID 2345;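 active = fluorescence ratio rise of at least 3 SD above the vehicle-control mean, seen in both replicates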;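 also: 0% = vehicle mean plus 3 SD and 100% = vehicle minus no-stimulus blank window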
KCNQ2 W236L MoA – KCNQ2 potentiators acting on retigabine-insensitive rat KCNQ2 W236L mutant | actives 10% (n = 940) | AID 2558 | shares compounds with KCNQ2 enhance | current increase over 3SD of negative controls (%), hits give high values, % at 25 µM | CHO KCNQ2-W236L, automated patch clamp current;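 active = current increase at least 3 SD of the untreated controls above them in both duplicate recordings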
Target sequence (O88943 whole entry W236L, looked up): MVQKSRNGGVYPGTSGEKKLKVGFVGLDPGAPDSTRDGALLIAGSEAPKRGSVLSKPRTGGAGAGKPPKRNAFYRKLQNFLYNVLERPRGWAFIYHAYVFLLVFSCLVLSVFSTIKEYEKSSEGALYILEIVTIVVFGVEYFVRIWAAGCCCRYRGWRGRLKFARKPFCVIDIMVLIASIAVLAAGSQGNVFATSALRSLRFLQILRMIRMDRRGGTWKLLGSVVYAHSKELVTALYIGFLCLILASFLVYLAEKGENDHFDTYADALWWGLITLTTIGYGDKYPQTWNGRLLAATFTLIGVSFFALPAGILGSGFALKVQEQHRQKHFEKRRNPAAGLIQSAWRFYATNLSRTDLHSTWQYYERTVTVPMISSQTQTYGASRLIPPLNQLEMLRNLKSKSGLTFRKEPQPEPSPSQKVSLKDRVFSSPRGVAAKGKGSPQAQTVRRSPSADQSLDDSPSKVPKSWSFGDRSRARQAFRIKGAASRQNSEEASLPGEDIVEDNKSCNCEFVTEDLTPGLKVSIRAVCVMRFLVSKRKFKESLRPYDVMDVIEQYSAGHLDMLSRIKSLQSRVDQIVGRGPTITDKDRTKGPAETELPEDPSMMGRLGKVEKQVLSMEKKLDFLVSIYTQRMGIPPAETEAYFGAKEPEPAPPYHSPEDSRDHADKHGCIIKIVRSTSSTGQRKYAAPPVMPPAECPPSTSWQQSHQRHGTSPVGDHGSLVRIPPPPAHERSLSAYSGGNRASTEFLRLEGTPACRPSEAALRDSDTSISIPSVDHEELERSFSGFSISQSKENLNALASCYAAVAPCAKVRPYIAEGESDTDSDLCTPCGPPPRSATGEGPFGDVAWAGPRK
Numbers without * were called inactive; i = inactive; . = no result shown. Shown are actives, neighbours in structure and some others; about 1.6% of the full set was active somewhere.

SMILES	KCNQ2 inh	KCNQ2 enhance	Kir21 conf inh	HEK293 Tl flux	CHO-K1 Tl ctr	KCNQ1 sel pot	KCNQ2 pot confirm	Kir21 spec	others
O=C(CCn1cccn1)Nc1ccc2c(c1)OCO2	i	0.6	.	.	.	.	.	.
O=C(NCc1ccc(Cl)cc1)c1ccccc1Oc1ccccc1	i	8.8*	i	i	110*	-12	12*	-49	KCNQ2 W236L MoA=i
Cc1cc(NC(=O)CCC(=O)N(Cc2ccc(F)cc2)C(C(=O)NC2CCCC2)c2ccco2)no1 (configuration not stated)	i	0.01	.	.	.	.	.	.
O=c1c(Cl)c(Cl)cnn1Cc1nnc(-c2ccccc2Br)o1	i	5.5*	i	i	41*	-12	12*	-34	KCNQ2 W236L MoA=i
COc1cccc(C(=O)CC(C#N)c2ccc(F)cc2)c1 (configuration not stated)	i	.	.	.	.	.	.	.
COC(CNC(=O)C(=O)NCC1CCCN1S(=O)(=O)c1cccs1)OC (configuration not stated)	i	1.1	.	.	.	.	.	.
O=C(Nc1scc(-c2ccccc2)c1C(=O)O)c1ccccc1F	i	.	.	.	.	.	.	.
Cc1cccc(NC(=S)NC(=O)c2cc(-c3ccccc3)nc3ccccc23)c1	i	3.5	.	.	.	.	.	.
CCc1cc2c(=O)oc(-c3ccc(Br)cc3)nc2s1	i	0.26	.	.	.	.	.	.
CCOc1cccc(NC(=O)C2CC(=O)N(C)C(=Nc3cccc(F)c3)S2)c1 (configuration not stated)	i	6.5*	i	i	-4	-9	-24	-40
COc1cc(/C=N/NC(=O)c2c(-c3ccccc3)noc2C)ccc1O	i	.	.	.	.	.	.	.
CCOC(=O)c1cccc(Nc2ncnc3ccc(C)cc23)c1	i	1.7	52%*	i	.	.	.	.
CCCCOc1ccc(CSC(=N)N)cc1Cl	i	.	28%*	i	.	.	.	.
c1ccc(Cc2nn3c(C4COc5ccccc5O4)nnc3s2)cc1 (configuration not stated)	i	.	.	.	.	.	.	.
O=C(CCC(=O)N1CCOc2ccc(Cl)cc21)NCCCN1CCN(c2ccccc2F)CC1	i	1.1	.	.	.	.	.	.
Cn1c(=O)n(C)c2cc(N3CCCCC3)c(NC(=O)c3cccc(Cl)c3)cc21	i	.	.	.	.	.	.	.
COc1cc2c(cc1OC)C(c1ccc(-c3cc(Cl)ccc3Cl)o1)=NCC2	i	.	.	.	.	.	.	.
CS(=O)(=O)N(Cc1ccccc1)c1ccc(C(=O)Nc2ccc(C(N)=O)cc2)cc1	i	.	i	i	.	.	.	.
CCOCCCNC(=O)CN1CCN(Cc2ccc(Cl)cc2)C1=O	i	.	.	.	.	.	.	.
Fc1ccc(-n2nnnc2-c2cnc(-c3cccs3)nc2C(F)(F)F)cc1	i	.	.	.	.	.	.	.
Cn1c(CN2CCN(c3ccc(Cl)cc3)CC2)nc2ccccc21	i	0.08	.	.	.	.	.	.
N#CC(c1ccc(Cl)cc1)c1ccc2c(C(F)(F)F)cc(C(F)(F)F)nc2n1 (configuration not stated)	i	18*	i	i	-22	47*	21*	-36	KCNQ2 W236L MoA=i
Clc1ccc2c(c1)C(N1CCNCC1)Cc1ccccc1S2 (configuration not stated)	-12*	-12	32%*	i	.	.	.	.
Cc1ccc(-c2cc(C(=O)OCC(=O)N(C)c3c(N)n(Cc4ccccc4)c(=O)[nH]c3=O)c3ccccc3n2)o1	i	0.16	.	.	.	.	.	.
CN(C)CC/C=C1\c2ccccc2Sc2cc(F)c(Cl)cc21	i	.	.	.	.	.	.	.
SMILES	KCNQ2 inh	KCNQ2 enhance	Kir21 conf inh	HEK293 Tl flux	CHO-K1 Tl ctr	KCNQ1 sel pot	KCNQ2 pot confirm	Kir21 spec	others
CN(CC(=O)Nc1cccc(F)c1)C(=O)c1cccc(S(=O)(=O)N2CC3(C)CC2CC(C)(C)C3)c1 (configuration not stated)	i	9.2*	i	i	92*	16*	1.7*	-27	KCNQ2 W236L MoA=i
O=S(=O)(c1ccc(Cl)cc1)N1CCSC1c1ccco1 (configuration not stated)	i	.	66%*	i	.	.	.	.
O=C(Cc1ccsc1)Nc1ccccc1F	i	.	.	.	.	.	.	.
COc1ccc(Cl)cc1NC(=O)CN1CCN(S(=O)(=O)N2CCCCC2)CC1	i	0.7	.	.	.	.	.	.
CC1CC(NS(=O)(=O)c2cccs2)CC(C)(C)C1 (configuration not stated)	i	0.9	.	.	.	.	.	.
O=C(Nc1ccc(F)cc1F)c1cc(-c2ccc3c(c2)OCO3)on1	i	.	.	.	.	.	.	.
CCOc1ccccc1OCC(=O)N/N=C(\C)Cc1ccc(OC)cc1	i	0.09	.	.	.	.	.	.
CCN(CC)CCCn1c2c(c(SCC(=O)Nc3ccc(OC(F)(F)F)cc3)nc1=O)CCC2	i	1.4	.	.	.	.	.	.
c1ccc(-c2n[nH]c(-c3ccccn3)n2)nc1	i	0.82	.	.	.	.	.	.
CN1CCc2c(n(CC(O)CN(CCO)CCO)c3ccccc23)C1=O (configuration not stated)	i	0.46	.	.	.	.	.	.
O=C(CCC1CCCC1)NNC(=O)c1cccc(Cl)c1	i	6.1*	i	i	106*	-18	15*	-11	KCNQ2 W236L MoA=i
CC(=O)N1c2ccc(N=Cc3cc(Br)cc(Br)c3O)cc2CC1C (configuration not stated)	i	12*	i	i	-16	43*	14*	-33	KCNQ2 W236L MoA=i
Cc1ccc(C(=O)CSc2nnc(CNc3nc(-c4ccccc4)cs3)n2C)cc1	i	0.33	.	.	.	.	.	.
CCCCCC(O)(c1ccc(OC)cc1)C(CN1CCOCC1)c1ccccc1 (configuration not stated)	i	6.2*	i	i	62*	-13	-2	-29	KCNQ2 W236L MoA=i
CC1CCc2c(nc3ncnn3c2N2CCN(c3ccccc3)CC2)C1 (configuration not stated)	i	1.3	.	.	.	.	.	.
Oc1c(Br)cc(Br)cc1/C=N/Nc1ccc(Cl)nn1	i	11*	i	i	-10	-18	13*	-12	KCNQ2 W236L MoA=i
CC(C)(C)c1ccc(OCCN2CCCC2)cc1	i	.	.	.	.	.	.	.
COc1cc2nc(Nc3ccc(C)c(C)c3)nc(N)c2cc1OC	i	.	.	.	.	.	.	.
CC(C)c1ccc(OCC(O)CNC(C)c2ccccc2)cc1 (configuration not stated)	i	2.2	28%*	i	.	.	.	.
O=C(O)CSc1nnc(CNc2ccc(F)cc2)n1-c1ccccc1	i	0.62	.	.	.	.	.	.
CCCCc1ccc(NC(=O)CC(C)=O)cc1	i	1	.	.	.	.	.	.
O=C(NCCc1ccccc1)c1ccc2nc(-c3ccco3)c(-c3ccco3)nc2c1	i	0.57	.	.	.	.	.	.
CC1=CC(C#N)(C#N)C(C#N)(C#N)C(c2ccccc2)N1 (configuration not stated)	i	.	.	.	.	.	.	.
CCOC(=O)c1c(CSC(=N)N)n(-c2ccc(C)cc2)c2cc(Br)c(OC(C)=O)cc12	i	.	58%*	i	.	.	.	.
O=C(NC(NCc1ccccc1)C(Cl)(Cl)Cl)c1cccnc1 (configuration not stated)	i	.	.	.	.	.	.	.
COc1ccccc1-n1c(SCC(=O)Nc2ccc(NC(C)=O)cc2)nc2c([nH]c3ccccc32)c1=O	i	.	.	.	.	.	.	.
